Screening results deposited in PubChem by National Center for Advancing Translational Sciences (NCATS).
TDP1 cell noCPT = qHTS for Inhibitors of human tyrosyl-DNA phosphodiesterase 1 (TDP1): qHTS in cells in absence of CPT; DT40 Tdp1-/- hTDP1 cells, no CPT, ATP luminescence, 48 h; Potency, µM (titrated, usually from 46.2 µM), for inactives: at the top dose activity change, negative = growth inhibition, actives largely listed as inhibitors; actives 15% (n = 420,000); AID 686978, 2013; note: potency is the fitted concentration of half-maximal effect; nearly all actives have a fitted effect of over 55% in size
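A cellular qHTS used chicken DT40 cells lacking endogenous Tdp1 but carrying stably transfected human TDP1. Compounds were applied without camptothecin, and cell growth kinetics were judged by ATP-dependent luminescence after ≥48 hr.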
ELG1 DNA repair = inhibitors of ELG1-dependent DNA repair in HEK293T cells. HEK293T ELG1-luciferase reporter, luminescence, 16 h; DNA damage induced by 5-fluorouridine. Potency, µM (doses to about 46.1 µM), for inactives: at the highest dose activity change, negative = inhibition, hits mostly inhibitors. actives 2.3% (n = 330,000); note: potency is the fitted concentration of half-maximal effect; nearly all actives have a fitted effect of over 55% in size
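Cells (2,000 per well) received 5-fluorouridine plus test compound or DMSO and were incubated 16 hr at 37 °C, 5% CO2. Luciferase activity was read by luminescence 30 min after ONE-Glo addition; signal suppression marked inhibition of damage-induced ELG1 function.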
HT1080NT lethal = kills 2HG-producing HT-1080-NT fibrosarcoma cells; HT-1080-NT fibrosarcoma viability, CellTiter-Glo ATP luminescence, 48 h; Potency, µM (series often up to 46.1 µM), without a hit: at the top dose activity, negative = less viability, hits mostly cytotoxic; actives 1.6% (n = 360,000); AID 686970;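 note: NT is the 2HG producing partner of a matched IDH1 knockdown line; potency is the fitted concentration of half-maximal effect; 0% = DMSO-treated cells and -100% = media-only wells without cells; nearly all actives have a fitted effect of over 55% in size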
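Compounds were tested in concentration-response format on HT-1080-NT cells for 48 hours at 37 degrees C. Cell viability came from CellTiter-Glo luminescence; curves were classified by r2, response magnitude and activity.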
HT1080 IDH1KD tx = toxicity to HT-1080 IDH1 knockdown cells (counter line). HT-1080 IDH1 knockdown viability, ATP luminescence, 48 h. Potency, µM (titrated, usually from 46.1 µM), for the others: at the highest dose activity, negative = toxicity, most hits filed as cytotoxic. actives 2% (n = 360,000). AID 686971;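 note: potency is the fitted concentration of half-maximal effect; 0% = DMSO wells and -100% = cell-free medium wells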
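Luminescent ATP read-out (CellTiter-Glo, 10 min at room temperature) after 48 h compound exposure at 37 °C gave viability of IDH1-knockdown HT-1080 cells. Activity was normalised to DMSO and cell-free wells, then fitted as concentration-response curves.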
TDP1 cell CPT = growth inhibition of DT40 Tdp1-/-;hTDP1 cells with camptothecin (screen for TDP1 inhibitors); chicken DT40 Tdp1-/-;hTDP1 cells + 20 nM CPT, ATP luminescence, 48 h; actives 12% (n = 420,000); Potency, µM (highest dose often 46.2 µM), for inactives: at the top dose activity change, negative = growth inhibition, hits mostly inhibitors; note: potency is the fitted concentration of half-maximal effect; nearly all actives have a fitted effect of over 55% in size
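Cell growth measured by CellTiter-Glo luminescence after a minimum 48 h, 37 C compound exposure with 20 nM CPT in Tdp1-knockout DT40 cells stably expressing hTDP1, seeded 400/well; qHTS titration format.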
IL-1B inflam inh = inhibitors of inflammasome signaling (IL-1 beta secretion); THP-1 LPS/ATP IL-1B secretion, AlphaLISA, 16 h; active compounds read low; activity change, % at 57.5 µM; actives 4.7% (n = 360,000); AID 743279; in the data active = activity change below about -50%; inconclusive = mostly about -30% to -49%
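Secreted IL-1B measured by AlphaLISA bead assay after 16 h compound exposure of THP-1 cells; compounds (final up to 57.5 uM) added 1 h before LPS (250 ng/mL) and ATP (1.25 mM) stimulation; lower signal means less secretion.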
The depositor's hits bear a star; u = inconclusive; x = no result shown; [ ] = dose if it differs, or a comment. Sampled rows, rich in hits. Any-hit rate of the full collection: about 19%. Unless noted, calls come from the whole dose curve; as a rule, active = well fitted curve in the direction sought with a large enough effect; inconclusive = small, poorly fitted or top-dose-only effect, or another doubt; inactive = no such curve, though single readings can be large; an effect the other way counts as inactive or inconclusive. Unless noted, % is set by controls: 0 for no effect and ±100 for the full control effect.

SMILES	TDP1 cell noCPT	ELG1 DNA repair	HT1080NT lethal	HT1080 IDH1KD tx	TDP1 cell CPT	IL-1B inflam inh
CNC(=O)c1ccc(=O)n(Cc2cccc(C(F)(F)F)c2)c1	3%	-9%	9%	14%	25%	4
CN1CC(=O)NC1=NC(=O)c1ccc(Cl)c(S(=O)(=O)N2CCCCCC2)c1	8.2µM*	0%	-20%	-16%	u	4
CC(c1ccccc1)C(Cc1nc2ccccc2[nH]1)c1nc2ccccc2[nH]1 (stereo not drawn)	x	-10%	x	x	x	x
COc1ccc(C(=O)Nc2ncc3c(n2)CC(C)CC3=O)cc1 (stereo not drawn)	-7%	u	10%	1%	4%	-13
O=S(=O)(Nc1ccccc1)c1ccc(-c2csnn2)cc1	23µM*	u	-15%	-25%	u	u
CN(C)C(=O)c1ccc(NC(=O)c2ccccc2Sc2ccccc2C#N)cc1	-11%	1%	-5%	3%	-13%	-5
Cc1ccccc1Nc1nc(Nc2ccccc2C)nc(SC2=NCCS2)n1	21µM*	u	u	u	23µM*	u
CCC(=O)Nc1ccc(C)cc1-c1nc2ccccc2n(CC(=O)Nc2ccccc2Cl)c1=O	-23%	x	x	x	u	x
COc1ccc(-n2c(-c3ccc(Br)cc3)c[n+]3c2SC(C)C3)cc1 (stereo not drawn)	1.2µM*	5.8µM*	u	u	1.6µM*	-97*
COc1cc2sc3ccc(-c4ccc5[nH]ccc5c4)cc3c(=O)c2cc1OC	5.8µM*	x	12%	-10%	5.8µM*	-16
Cc1ccc(NCc2cccn2-c2nnc(N3CCC(C(=O)NCCc4ccc(Cl)cc4)CC3)s2)cc1	13µM*	x	x	x	u	x
Cc1ccc(C)c(Cn2c(=O)cc(C(F)(F)F)c3c(C)nn(C)c32)c1	-22%	x	x	x	-12%	x
CCSc1nc(-c2ccccc2OC)nc2c1Cc1c(CO)cnc(C)c1O2	8.2µM*	x	x	x	8.2µM*	x
CC1CCCCN1C(=O)COC(=O)/C=C/c1ccc2ccccc2n1 (stereo not drawn)	u	-3%	-25%	-12%	u	-54*
Cc1ccc(S(=O)(=O)N2CCN(c3nc(-c4cccs4)nc4cccnc34)CC2)cc1	u	x	x	x	10µM*	x
CC1CCCN(C(=O)COc2ccc(Nc3ccccc3)cc2)C1 (stereo not drawn)	u	2%	-6%	0%	u	0
Cc1cc(C(=O)Cn2cnc3ccc(Cl)cc3c2=O)c(C)n1C1CC1	-7%	x	21%	10%	2%	-10
O=C(NCC(c1cccnc1)N1CCN(c2ccccc2F)CC1)C1CCCCC1 (stereo not drawn)	10µM*	u	3%	0%	u	7
O=C(c1ccc(Cl)c(S(=O)(=O)N2CCCCCC2)c1)N1CCN(c2ccccc2O)CC1	u	16µM*	-23%	-28%	u	-68*
Cc1noc(C)c1C(=O)N1CCC1(C)C(=O)NS(=O)(=O)c1cccs1 (stereo not drawn)	-5%	x	26%	-1%	-25%	29
O=C(Nc1nnc([C@@H]2C[C@H](O)[C@@H](CO)O2)s1)Nc1ccccc1F	0%	x	7%	u	-4%	39
Cc1cc(NC(=O)CCC(=O)N(c2ccccc2)C(C(=O)NC2CCCC2)c2ccc(F)cc2)no1 (stereo not drawn)	-16%	-17%	-6%	-7%	5%	-4
CC(C)c1cc(C(=O)OCC(=O)NC(=O)NCc2ccco2)c(O)c(C(C)C)c1	u	-20%	23µM*	26µM*	u	-86*
CC(=O)c1ccc(OCCCC(=O)Nc2cc(Cl)ccc2-n2cncn2)cc1	-18%	u	-3%	0%	-3%	1
